# In the supplement of paper PMC12282887:
# ± gives the standard deviation of the averaged measurements.
# Legend:
# Assay in all cases: promoter activity interaction Z-score (Lux/OD deviation from empty-vector control); higher = stronger promoter induction by the compound
# [1] = tested on: E. coli BW25113 acrABp lux reporter
# In short: (§1)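 E. coli BW25113 luxCDABE reporter strains grew at 37°C in 40 µl LB Lennox in 384-well plates, with OD600 and luminescence read every 30 min for 12 h. After integration over 0–8 h for wild type or 1–9 h for deletion strains, wells under 10% of the median growth value were removed. Each score is the Z-transformed residual of growth-normalised luminescence fitted against a control.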
# [2] = tested on: E. coli BW25113 marRABp lux reporter
# In short: as §1
# [3] = tested on: E. coli BW25113 micFp lux reporter
# In short: as §1
# [4] = tested on: E. coli BW25113 ompFp lux reporter
# In short: as §1
# [5] = tested on: E. coli BW25113 robp lux reporter
# In short: as §1
# [6] = tested on: E. coli BW25113 soxSp lux reporter
# In short: as §1
# [7] = tested on: E. coli BW25113 tolCp lux reporter
# In short: as §1
# [8] = 0.0081 µg/ml, genetic background: wild type
# [9] = 0.0081 µg/ml, genetic background: ΔmarA
# [10] = 0.0081 µg/ml, genetic background: Δrob
# [11] = 0.0081 µg/ml, genetic background: ΔsoxS
# [12] = 0.016 µg/ml, genetic background: wild type
# [13] = 0.016 µg/ml, genetic background: ΔmarA
# [14] = 0.016 µg/ml, genetic background: Δrob
# [15] = 0.016 µg/ml, genetic background: ΔsoxS
# [16] = 0.033 µg/ml, genetic background: wild type
# [17] = 0.033 µg/ml, genetic background: ΔmarA
# [18] = 0.033 µg/ml, genetic background: Δrob
# [19] = 0.033 µg/ml, genetic background: ΔsoxS
structure (smiles),measurement,setting,value
CC1(C)S[C@@H]2[C@H](/N=C/N3CCCCCC3)C(=O)N2[C@H]1C(=O)O [Mecillinam],promoter activity interaction Z-score,[1]; [8],0.0459 ± 0.4
same,promoter activity interaction Z-score,[1]; [9],1.25 ± 1.5
same,promoter activity interaction Z-score,[1]; [10],-0.273 ± 0.055
same,promoter activity interaction Z-score,[1]; [11],-0.522 ± 0.019
same,promoter activity interaction Z-score,[1]; [12],-0.377 ± 0.16
same,promoter activity interaction Z-score,[1]; [13],0.612 ± 0.15
same,promoter activity interaction Z-score,[1]; [14],-0.267 ± 0.022
same,promoter activity interaction Z-score,[1]; [15],-0.431 ± 0.57
same,promoter activity interaction Z-score,[1]; [16],0.0507 ± 0.0088
same,promoter activity interaction Z-score,[1]; [17],-0.755
same,promoter activity interaction Z-score,[1]; [18],0.113 ± 0.12
same,promoter activity interaction Z-score,[1]; [19],-0.499 ± 0.14
same,promoter activity interaction Z-score,[2]; [8],0.0167 ± 0.096
same,promoter activity interaction Z-score,[2]; [9],-0.0228 ± 0.035
same,promoter activity interaction Z-score,[2]; [10],0.0796 ± 0.13
same,promoter activity interaction Z-score,[2]; [11],-0.119 ± 0.16
same,promoter activity interaction Z-score,[2]; [12],-0.158 ± 0.16
same,promoter activity interaction Z-score,[2]; [13],-0.0902 ± 0.12
same,promoter activity interaction Z-score,[2]; [14],0.334 ± 0.2
same,promoter activity interaction Z-score,[2]; [15],-0.0159 ± 0.17
same,promoter activity interaction Z-score,[2]; [16],0.203 ± 0.034
same,promoter activity interaction Z-score,[2]; [17],0.119
same,promoter activity interaction Z-score,[2]; [18],1.33
same,promoter activity interaction Z-score,[2]; [19],0.151 ± 0.51
same,promoter activity interaction Z-score,[3]; [8],0.276 ± 0.25
same,promoter activity interaction Z-score,[3]; [9],0.207 ± 0.062
same,promoter activity interaction Z-score,[3]; [10],0.351 ± 0.025
same,promoter activity interaction Z-score,[3]; [11],-0.288 ± 0.15
same,promoter activity interaction Z-score,[3]; [12],0.194 ± 0.12
same,promoter activity interaction Z-score,[3]; [13],0.155 ± 0.054
same,promoter activity interaction Z-score,[3]; [14],0.474 ± 0.16
same,promoter activity interaction Z-score,[3]; [15],0.251 ± 0.044
same,promoter activity interaction Z-score,[3]; [16],0.824 ± 0.39
same,promoter activity interaction Z-score,[3]; [17],-0.211 ± 0.025
same,promoter activity interaction Z-score,[3]; [18],-0.0142 ± 0.33
same,promoter activity interaction Z-score,[3]; [19],0.562 ± 0.17
same,promoter activity interaction Z-score,[4]; [8],0.00268 ± 0.17
same,promoter activity interaction Z-score,[4]; [9],-0.0176 ± 0.4
same,promoter activity interaction Z-score,[4]; [10],-0.211 ± 0.62
same,promoter activity interaction Z-score,[4]; [11],-0.38 ± 0.044
same,promoter activity interaction Z-score,[4]; [12],-1.12 ± 0.37
same,promoter activity interaction Z-score,[4]; [13],-0.241 ± 0.0076
same,promoter activity interaction Z-score,[4]; [14],-0.807 ± 1.2
same,promoter activity interaction Z-score,[4]; [15],-0.124 ± 0.41
same,promoter activity interaction Z-score,[4]; [16],-1.28 ± 0.79
same,promoter activity interaction Z-score,[4]; [17],-0.894 ± 1.1
same,promoter activity interaction Z-score,[4]; [18],-1.44
same,promoter activity interaction Z-score,[4]; [19],0.0879 ± 0.27
same,promoter activity interaction Z-score,[5]; [8],0.327 ± 0.16
same,promoter activity interaction Z-score,[5]; [9],1.43 ± 0.17
same,promoter activity interaction Z-score,[5]; [10],-0.0357 ± 0.087
same,promoter activity interaction Z-score,[5]; [11],0.198 ± 0.16
same,promoter activity interaction Z-score,[5]; [12],-0.956 ± 0.2
same,promoter activity interaction Z-score,[5]; [13],0.379 ± 0.24
same,promoter activity interaction Z-score,[5]; [14],-1.19 ± 0.41
same,promoter activity interaction Z-score,[5]; [15],0.457 ± 1.5
same,promoter activity interaction Z-score,[5]; [16],-1.37 ± 0.12
same,promoter activity interaction Z-score,[5]; [17],-0.827 ± 0.15
same,promoter activity interaction Z-score,[5]; [18],-1.65
same,promoter activity interaction Z-score,[5]; [19],-1.03 ± 0.28
same,promoter activity interaction Z-score,[6]; [8],0.14 ± 0.081
same,promoter activity interaction Z-score,[6]; [9],0.149 ± 0.16
same,promoter activity interaction Z-score,[6]; [10],0.13 ± 0.12
same,promoter activity interaction Z-score,[6]; [11],0.171 ± 0.015
same,promoter activity interaction Z-score,[6]; [12],0.0658 ± 0.21
same,promoter activity interaction Z-score,[6]; [13],0.371 ± 0.073
same,promoter activity interaction Z-score,[6]; [14],0.0922 ± 0.097
same,promoter activity interaction Z-score,[6]; [15],0.495 ± 0.048
same,promoter activity interaction Z-score,[6]; [16],0.18 ± 0.061
same,promoter activity interaction Z-score,[6]; [17],0.154 ± 0.13
same,promoter activity interaction Z-score,[6]; [18],-0.163 ± 0.38
same,promoter activity interaction Z-score,[6]; [19],0.865 ± 0.22
same,promoter activity interaction Z-score,[7]; [8],0.00505 ± 0.64
same,promoter activity interaction Z-score,[7]; [9],-0.0513 ± 0.34
same,promoter activity interaction Z-score,[7]; [10],-0.155 ± 0.23
same,promoter activity interaction Z-score,[7]; [11],-0.674 ± 0.22
same,promoter activity interaction Z-score,[7]; [12],-0.967 ± 0.5
same,promoter activity interaction Z-score,[7]; [13],-0.771 ± 0.8
same,promoter activity interaction Z-score,[7]; [14],-1 ± 0.24
same,promoter activity interaction Z-score,[7]; [15],-0.0514 ± 0.98
same,promoter activity interaction Z-score,[7]; [16],-0.779 ± 2.4
same,promoter activity interaction Z-score,[7]; [17],-0.938
same,promoter activity interaction Z-score,[7]; [18],0.0896 ± 2.1
same,promoter activity interaction Z-score,[7]; [19],1.16 ± 0.64
